Hit rate of the full screen: of about 410,000 compounds, about 1,200 (0.29%) were called active. Roughly 2% stayed inconclusive and do not appear here. The full list was thinned out, with actives kept by preference. Unmarked numbers belong to inactive results. The call rests on the fitted dose curve; in most records, active means well fitted activation curve with a large enough effect; inconclusive means small, poorly fitted or top-dose-only effect; inactive means flat fitted curve, though single readings scatter.
Experiment: qHTS of Nrf2 Activators; further: nearly all actives have a fitted effect of over 65% in size; on activation: % of control where 0% means no effect
Details: AREc32 ARE-luciferase reporter (MCF7-derived line), luminescence, 24 h; series mostly up to 46.1 µM; activation: at the top concentration
Text: Many diseases have some form of oxidative stress injury and ties to inflammation, causing a host of problems for the patient. The antioxidant response element (ARE) plays an important role in alleviating the harmful effects of oxidative stress. The antioxidant response element (ARE) is a transcriptional regulatory element involved in the activation of genes coding for a number of antioxidant proteins and detoxifying enzymes. These enzymes work in concert to protect tissues from oxidative insults and chemical toxicities in human hepatocytes and immune cells. The protective effects of ARE activation are primarily triggered through Nrf2 (NF-E2-related factor) binding to and activating AREs. It is known that Nrf2 controls the production of over 250 antioxidant and detoxification proteins (Hu et al., 2006), thereby protecting tissues by increasing cellular antioxidant content and suppressing inflammatory signaling pathways. The transcription factor Nrf2 is a central link between oxidative chemicals, such as phenolic antioxidants and electrophilic compounds, and the activation of ARE. Nrf2 levels are constitutively low as a consequence of its interaction with Keap1, which targets its degradation (Zipper and Mulcahy, 2002). Electrophiles react with key cysteine residues in Keap1, releasing Nrf2 and allowing its translocation to the nucleus. Once within the nucleus, Nrf2 complexes with coactivators such as p300, and binds to the AREs to induce gene transcription of cytoprotective enzymes, resulting in the prevention of toxicity. Activation of Nrf2 protects tissues by increasing cellular antioxidant content and suppressing inflammatory signaling pathways. Identifying novel and potent Nrf2 activators by using the AREc32 cell line to detect ARE activation by small molecules will lead to the identification and development of probes to study protective pathways in multiple tissues. These specific probes are essential to study the ARE pathway, and eventually to determine whether this pathway does activate genes that could protect against a host of diseases, including cardiovascular diseases, obesity, diabetes, Alzheimer's, and Parkinson's disease.
This project's aim is to identify novel and potent Nrf2 activators by using the AREc32 cell line to detect ARE activation by small molecules, which will lead to the identification and development of probes to study the ARE pathway.
NIH Chemical Genomics Center [NCGC]
NIH Molecular Libraries Probe Centers Network [MLPCN]
Assay Submitter (PI): Curtis Klaassen, University of Kansas Medical Center
5 uL of 1000 cells/well of AREc32_Fluc cells are seeded into 1536-well plate in OPTI-MEM medium with 5% FBS. The plates are incubated overnight at 37 deg C with 5% CO2. Then through pin tool transfer, 23 nL of compounds are added to each well before a 24 hr incubation at 37 deg C with 5% CO2. After the addition of 2.5 uL of Steady-Glo. the plates are kept at RT for 30 min, before they are read on the ViewLux.
Potency means the concentration at half of the fitted maximal effect.

Structure (SMILES) | activation | Potency
Cc1ccc(-c2ccnc3nc(Sc4ncc(C(F)(F)F)cc4Cl)nn23)cc1 | 3.01% | 
CCCS(=O)(=O)c1c(Nc2ccccc2C)sc(C(=O)c2ccccc2)c1N | -0.703% | 
O=C1OC(OC(=O)c2ccccc2Br)C(N2CCOCC2)=C1Cl (stereo not given) | 5.07% | 
CCCOC(=O)c1c(NC(=O)c2cc3nc(-c4ccc(OC)cc4)cc(C(F)(F)F)n3n2)sc2c1CCCC2 | -0.428% | 
COC(=O)c1cccc(Cn2nnc3sc4c(c3c2=O)CCC(C(C)(C)C)C4)c1 (stereo not given) | 0.258% | 
Brc1ccccc1C1N=C(c2ccccc2)NO1 (stereo not given) |  | 6.31 µM (active)
CCc1cc(C(=O)Nc2nnc(C3CC3)s2)sc1C | 3.95% | 
O=C(Nc1ccc(Cl)cc1)c1csc([C@@H]2O[C@H](CO)[C@H](O)[C@H](O)[C@H]2O)n1 | -0.424% | 
O=C(COc1ccccc1F)OCc1cc(=O)n2nc(C3CCCCC3)sc2n1 | 0.67% | 
COc1cc(CCN=Cc2ccccc2O)c([N+](=O)[O-])cc1OC | 0.105% | 
O=C(Nc1ccc2ccccc2c1[N+](=O)[O-])c1ccccc1 |  | 14.1 µM (active)
Cc1c2cnn(-c3ccccc3)c(=O)c2c(C)n1C(C)C(=O)Nc1ccc(Br)cc1F (stereo not given) | -0.298% | 
COc1ccc(/C=C/C(=O)c2cc(Br)ccc(=O)c2O)cc1 |  | 12.6 µM (active)
CN(C(=O)c1ccc2c(c1)N(Cc1cccc(Cl)c1)C(=O)c1ccccc1S2=O)C1CCCCC1 (stereo not given) | -0.856% | 
COc1c(Cl)cc(Cl)cc1C(=O)Nc1cccc2cccnc12 | 4.52% | 
CCOC(=O)c1cccc(NC(=O)c2cc(CN3CCCC3)on2)c1 | 4.24% | 
CCOc1ccc(-n2c(SCC(=O)NCc3ccccc3)nc3n[nH]c(C)c3c2=N)cc1 | 5.99% | 
CC(C)c1ccc(C2CC(=O)N3CN(C4CCCCC4)CSC3=C2C#N)cc1 (stereo not given) | 0.802% | 
O=C(c1ccncc1)N1CCN(S(=O)(=O)c2cccc([N+](=O)[O-])c2)CC1 | 2.53% | 
CCC(CC)c1nnc(NC(=O)/C=C/c2ccco2)s1 |  | 2.51 µM (active)
COc1ccc(C2NC(=O)N(C)C3=C2C(=O)N(c2ccc(C(=O)O)cc2)C3)cc1 (stereo not given) | -0.886% | 
Cc1ccc(-c2csc(C(C#N)=C(O)CN3CCN(C(=O)c4ccco4)CC3)n2)cc1 | 1.52% | 
O=C(OCC#CCSc1nnc(-c2ccncc2)o1)c1sc2ccccc2c1Cl | 0.724% | 
CN(C)c1ccc(NC(=O)c2ccncc2)c2ccccc12 | 0.419% | 
COC(=O)Cn1c(O)c(N=NC(=O)OC)c2ccccc21 | 4.09% | 

Structure (SMILES) | activation | Potency
O=C(c1c(F)cccc1Cl)N1CCN(S(=O)(=O)c2ccc3c(c2)OCCCO3)CC1 | 1.87% | 
O=C(Nc1nnc(C2CC2)s1)c1cc(Cl)sc1Cl |  | 20 µM (active)
CC(=O)c1cccc(NC(=O)CSc2nc3c(c(=O)[nH]2)CCC3)c1 | -0.0762% | 
CCS(=O)(=O)N1CCN(C(=O)c2cccs2)CC1 | -0.56% | 
Fc1ccc(CSc2nc(NCc3ccccc3)c3ccccc3n2)cc1 | 6.47% | 
N/C(=N\OS(=O)(=O)c1cccc([N+](=O)[O-])c1)c1ccncc1 | -1.41% | 
O=S(=O)(c1ccc2nc(NCc3ccccc3Cl)ccc2c1)N1CCCCC1 | -1.7% | 
O=C(N/N=C/c1cccc([N+](=O)[O-])c1)c1ccncc1 |  | 12.6 µM (active)
N#CC1=C(N)Oc2c(sc3ccccc23)C1c1ccco1 (stereo not given) |  | 3.16 µM (active)
CC(C)c1ccc(NC(=O)C2CCN(c3nc(-c4ccc(C(C)C)cc4)no3)CC2)cc1 | -5.01% | 
O=C(Nc1ccccc1F)c1ccccc1-c1ccc(C(F)(F)F)cc1 | -0.545% | 
CCOC(=O)c1c(C)[nH]c(C)c1S(=O)(=O)N1CCC(C(=O)Nc2ccc(C)c(Cl)c2)CC1 | -0.0095% | 
CCOc1cccc(/C=C/c2ccc3ccccc3n2)c1OC(C)=O | -0.0343% | 
C#CCSc1nnc(-c2sc3ccccc3c2Cl)o1 |  | 4.47 µM (active)
COC(=O)c1ccc2nc(-c3ccc(Cl)cc3)c(Cc3cccc(F)c3)n2c1 | 0.65% | 
CCOCCCNC(=O)c1c(NC(=O)Cc2coc3ccc(C)cc23)sc2c1CCC2 | 0.518% | 
CC1CCC2(CC1)N=C(c1ccccc1)C(=O)N2CC(=O)Nc1ccc(F)c(Cl)c1 (stereo not given) | -0.343% | 
CCOC(=O)c1c(C)oc2nc(C)nc(Nc3ccc(CC)cc3)c12 | 0.634% | 
CCC(CC)c1nnc(NC(=O)C2CCN(C(=O)c3ccco3)CC2)s1 | 4.71% | 
COc1cccc(C(=O)c2sc3nc(-c4ccccc4)cc(C(F)(F)F)c3c2N)c1 | 22.5% | 
Cc1ccc(Cn2c(CCCNC(=O)C3CCCCC3)nc3ccccc32)cc1 | 6.06% | 
CCOc1ccc2nc(N3CCCC(C(=O)Nc4cc(C)ccc4C)C3)sc2c1 (stereo not given) | -0.0903% | 
CN(C)CCCn1c(-c2ccc(Cl)cc2)csc1=Nc1ccccc1 | -0.674% | 
Cc1cc(NC(C)C)n2c(nc3ccccc32)c1C#N | -0.5% | 
O=C(Nc1cccc(Cl)c1)c1csnn1 | 10.6% | 
